# Legend:
# Assay in all cases: SPOT peptide array binding signal intensity (averaged, normalized) (arbitrary units (background-subtracted, floor 0; scale differs between SH3 domains)); higher = stronger binding of the SH3 domain to the peptide
# AgAbp1 = target: AgAbp1
# Outline: (§1)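 GST-SH3 fusions from four yeast species, purified on glutathione Sepharose, were incubated at 10 μg/ml overnight at 4°C on membranes of synthetic 15-mer peptides in which cysteines were replaced with serines. Binding signal is the normalized, background-subtracted spot intensity averaged over replicates, in domain-specific arbitrary units.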
# AgBbc1 = target: AgBbc1
# Outline: as §1
# AgBem1-D1 = target: AgBem1-D1
# Outline: as §1
# AgBzz1-D1 = target: AgBzz1-D1
# Outline: as §1
# AgBzz1-D2 = target: AgBzz1-D2
# Outline: as §1
# AgCyk3 = target: AgCyk3
# Outline: as §1
# AgFus1 = target: AgFus1
# Outline: as §1
# AgHof1 = target: AgHof1
# Outline: as §1
# AgHse1 = target: AgHse1
# Outline: as §1
# AgLsb1 = target: AgLsb1
# Outline: as §1
# AgLsb4 = target: AgLsb4
# Outline: as §1
# AgMyo5 = target: AgMyo5
# Outline: as §1
# AgNbp2 = target: AgNbp2
# Outline: as §1
# AgRvs167 = target: AgRvs167
# Outline: as §1
# AgSho1 = target: AgSho1
# Outline: as §1
# AgSla1-D1-D2 = target: AgSla1-D1-D2
# Outline: as §1
# AgSla1-D3 = target: AgSla1-D3
# Outline: as §1
# CaAbp1-D1 = target: CaAbp1-D1
# Outline: as §1
# CaAbp1-D2 = target: CaAbp1-D2
# Outline: as §1
# CaBbc1 = target: CaBbc1
# Outline: as §1
# CaBem1-D1 = target: CaBem1-D1
# Outline: as §1
# CaBzz1-D1 = target: CaBzz1-D1
# Outline: as §1
# CaBzz1-D2 = target: CaBzz1-D2
# Outline: as §1
# CaCyk3 = target: CaCyk3
# Outline: as §1
# CaFus1 = target: CaFus1
# Outline: as §1
# CaHof1 = target: CaHof1
# Outline: as §1
# CaHse1 = target: CaHse1
# Outline: as §1
# CaLsb1 = target: CaLsb1
# Outline: as §1
# CaLsb4 = target: CaLsb4
# Outline: as §1
# CaMyo5 = target: CaMyo5
# Outline: as §1
# CaNbp2 = target: CaNbp2
# Outline: as §1
# CaRvs167 = target: CaRvs167
# Outline: as §1
# CaRvs167-3 = target: CaRvs167-3
# Outline: as §1
# CaSho1 = target: CaSho1
# Outline: as §1
# CaSla1-D1-D2 = target: CaSla1-D1-D2
# Outline: as §1
# CaSla1-D3 = target: CaSla1-D3
# Outline: as §1
# ScAbp1 = target: ScAbp1
# Outline: as §1
# ScBbc1 = target: ScBbc1
# Outline: as §1
# ScBem1-D1 = target: ScBem1-D1
# Outline: as §1
# ScBzz1-D1 = target: ScBzz1-D1
# Outline: as §1
# ScBzz1-D2 = target: ScBzz1-D2
# Outline: as §1
# ScCyk3 = target: ScCyk3
# Outline: as §1
# ScFus1 = target: ScFus1
# Outline: as §1
# ScHof1 = target: ScHof1
# Outline: as §1
# ScHse1 = target: ScHse1
# Outline: as §1
# ScLsb1 = target: ScLsb1
# Outline: as §1
# ScLsb2 = target: ScLsb2
# Outline: as §1
# ScLsb3 = target: ScLsb3
# Outline: as §1
# ScLsb4 = target: ScLsb4
# Outline: as §1
# ScMyo3 = target: ScMyo3
# Outline: as §1
# ScMyo5 = target: ScMyo5
# Outline: as §1
# ScNbp2 = target: ScNbp2
# Outline: as §1
# ScPex13 = target: ScPex13
# Outline: as §1
# ScRvs167 = target: ScRvs167
# Outline: as §1
# ScSho1 = target: ScSho1
# Outline: as §1
# ScSla1-D1-D2 = target: ScSla1-D1-D2
# Outline: as §1
# ScSla1-D3 = target: ScSla1-D3
# Outline: as §1
# SpAbp1-D1 = target: SpAbp1-D1
# Outline: as §1
# SpBbc1 = target: SpBbc1
# Outline: as §1
# SpBzz1-D1 = target: SpBzz1-D1
# Outline: as §1
# SpBzz1-D2 = target: SpBzz1-D2
# Outline: as §1
# SpCyk3 = target: SpCyk3
# Outline: as §1
# SpHof1 = target: SpHof1
# Outline: as §1
# SpHof1-2 = target: SpHof1-2
# Outline: as §1
# SpHof1-3 = target: SpHof1-3
# Outline: as §1
# SpHse1 = target: SpHse1
# Outline: as §1
# SpLsb1 = target: SpLsb1
# Outline: as §1
# SpLsb4 = target: SpLsb4
# Outline: as §1
# SpMyo1 = target: SpMyo1
# Outline: as §1
# SpNbp2 = target: SpNbp2
# Outline: as §1
# SpPex13 = target: SpPex13
# Outline: as §1
# SpRvs167 = target: SpRvs167
# Outline: as §1
# SpSla1-D1-D2 = target: SpSla1-D1-D2
# Outline: as §1
# SpSla1-D3 = target: SpSla1-D3
# Outline: as §1
binder,measurement,setting,value
NMLKKKPLKKPLKRF,SPOT peptide array binding signal intensity,AgAbp1,2990
same,SPOT peptide array binding signal intensity,AgBbc1,12.5
same,SPOT peptide array binding signal intensity,AgBem1-D1,382
same,SPOT peptide array binding signal intensity,AgBzz1-D1,48
same,SPOT peptide array binding signal intensity,AgBzz1-D2,48
same,SPOT peptide array binding signal intensity,AgCyk3,1
same,SPOT peptide array binding signal intensity,AgFus1,450
same,SPOT peptide array binding signal intensity,AgHof1,75
same,SPOT peptide array binding signal intensity,AgHse1,924
same,SPOT peptide array binding signal intensity,AgLsb1,1
same,SPOT peptide array binding signal intensity,AgLsb4,84
same,SPOT peptide array binding signal intensity,AgMyo5,≤ 0
same,SPOT peptide array binding signal intensity,AgNbp2,275
same,SPOT peptide array binding signal intensity,AgRvs167,6.17
same,SPOT peptide array binding signal intensity,AgSho1,363
same,SPOT peptide array binding signal intensity,AgSla1-D1-D2,415
same,SPOT peptide array binding signal intensity,AgSla1-D3,10
same,SPOT peptide array binding signal intensity,CaAbp1-D1,2870
same,SPOT peptide array binding signal intensity,CaAbp1-D2,4760
same,SPOT peptide array binding signal intensity,CaBbc1,98.5
same,SPOT peptide array binding signal intensity,CaBem1-D1,268
same,SPOT peptide array binding signal intensity,CaBzz1-D1,208
same,SPOT peptide array binding signal intensity,CaBzz1-D2,225
same,SPOT peptide array binding signal intensity,CaCyk3,18
same,SPOT peptide array binding signal intensity,CaFus1,2320
same,SPOT peptide array binding signal intensity,CaHof1,≤ 0
same,SPOT peptide array binding signal intensity,CaHse1,226
same,SPOT peptide array binding signal intensity,CaLsb1,4.5
same,SPOT peptide array binding signal intensity,CaLsb4,506
same,SPOT peptide array binding signal intensity,CaMyo5,27.5
same,SPOT peptide array binding signal intensity,CaNbp2,438
same,SPOT peptide array binding signal intensity,CaRvs167,47.7
same,SPOT peptide array binding signal intensity,CaRvs167-3,44
same,SPOT peptide array binding signal intensity,CaSho1,612
same,SPOT peptide array binding signal intensity,CaSla1-D1-D2,586
same,SPOT peptide array binding signal intensity,CaSla1-D3,370
same,SPOT peptide array binding signal intensity,ScAbp1,1040
same,SPOT peptide array binding signal intensity,ScBbc1,1.5
same,SPOT peptide array binding signal intensity,ScBem1-D1,31
same,SPOT peptide array binding signal intensity,ScBzz1-D1,10
same,SPOT peptide array binding signal intensity,ScBzz1-D2,22
same,SPOT peptide array binding signal intensity,ScCyk3,28
same,SPOT peptide array binding signal intensity,ScFus1,648
same,SPOT peptide array binding signal intensity,ScHof1,0.25
same,SPOT peptide array binding signal intensity,ScHse1,1740
same,SPOT peptide array binding signal intensity,ScLsb1,1
same,SPOT peptide array binding signal intensity,ScLsb2,1
same,SPOT peptide array binding signal intensity,ScLsb3,340
same,SPOT peptide array binding signal intensity,ScLsb4,94
same,SPOT peptide array binding signal intensity,ScMyo3,2
same,SPOT peptide array binding signal intensity,ScMyo5,≤ 0
same,SPOT peptide array binding signal intensity,ScNbp2,552
same,SPOT peptide array binding signal intensity,ScPex13,194
same,SPOT peptide array binding signal intensity,ScRvs167,7
same,SPOT peptide array binding signal intensity,ScSho1,1720
same,SPOT peptide array binding signal intensity,ScSla1-D1-D2,616
same,SPOT peptide array binding signal intensity,ScSla1-D3,261
same,SPOT peptide array binding signal intensity,SpAbp1-D1,1740
same,SPOT peptide array binding signal intensity,SpBbc1,4.25
same,SPOT peptide array binding signal intensity,SpBzz1-D1,279
same,SPOT peptide array binding signal intensity,SpBzz1-D2,48.2
same,SPOT peptide array binding signal intensity,SpCyk3,7.5
same,SPOT peptide array binding signal intensity,SpHof1,134
same,SPOT peptide array binding signal intensity,SpHof1-2,26
same,SPOT peptide array binding signal intensity,SpHof1-3,804
same,SPOT peptide array binding signal intensity,SpHse1,772
same,SPOT peptide array binding signal intensity,SpLsb1,31.8
same,SPOT peptide array binding signal intensity,SpLsb4,388
same,SPOT peptide array binding signal intensity,SpMyo1,21.8
same,SPOT peptide array binding signal intensity,SpNbp2,536
same,SPOT peptide array binding signal intensity,SpPex13,73.5
same,SPOT peptide array binding signal intensity,SpRvs167,15.8
same,SPOT peptide array binding signal intensity,SpSla1-D1-D2,9
same,SPOT peptide array binding signal intensity,SpSla1-D3,106

# Reference: the supplement of paper PMC4466140
